Screens deposited in PubChem BioAssay by Broad Institute.
aSyn 5UTR act: Activators via SNCA 5'UTR binding, MLPCN. alpha-synuclein 5'UTR reporter, activators screen. activity score, % (tested at 7.5 µM), hits read low. actives 7.1% (n = 300,000); in the data active = activity score below about -60%
An asterisk follows results filed as active. Only a sample is shown.

SMILES	aSyn 5UTR act
COCCN=C1Sc2nc3ccc(C)cc3cc2CN1Cc1ccco1	-68*
C/C(=N\NC(=O)c1ccccc1)c1ccc2c(c1)OCO2	-118*
COc1ccccc1OCC(=O)N/N=C/c1c(O)ccc2ccccc12	60
O=C(Nc1ccc(Cl)cc1Cl)c1ccc2ncsc2c1	-177*
Nc1nc(Nc2ccccc2)nc2ccccc12	-82*
CC(=O)c1cnc(Nc2cccc(C)c2)s1	-137*
C/C(CC(=O)Nc1cc(C)cc(C)c1)=N\NC(=O)c1ccccn1	-165*
Oc1ccccc1OCc1nc2ccccc2s1	-113*
COc1ccc(C(=O)Nc2ccc(/C(C)=N/NC(=O)c3ccccc3O)cc2)cc1OC	-69*
CSC1=NC(C(Cl)(Cl)Cl)N=C(c2ccc(C)cc2)N1 (configuration not stated)	118
Cc1cc2nc(C3CCN(Cc4nnnn4Cc4cccs4)CC3)[nH]c2cc1C	63
Cc1cnc(C(=O)Nc2ccc(OC(F)(F)F)cc2)cn1	-239*
CC(C)N=C1NN=C(c2ccc(Cl)c(Cl)c2)CS1	-228*
COc1ccc(C(=O)N/N=C/C(=O)c2ccccc2)cc1	-133*
COc1ccc(C2=Nn3c(nnc3-c3ccccc3)SC2)cc1OC	59
COc1ccc(-c2nc3ccccc3s2)cc1O	85
COc1cc(/C=C/c2nc3ccccc3c(=O)[nH]2)cc(OC)c1OC	-84*
Cc1nnc(Nc2ccc3c(c2)OCO3)c2ccccc12	-80*
CCOC(=O)Cc1csc(NC(=O)/C=C/c2ccc(Cl)cc2)n1	-64*
Cc1ccc2oc3nc(C)c(C(=O)O)cc3c(=O)c2c1	-103*
COc1ccc2[nH]c(-c3ccccc3)cc2c1	-139*
O=C(NCc1cccs1)C(=O)c1c[nH]c2ccccc12	-123*
COc1cc(CCC(C)=O)ccc1OC(=O)c1c(F)cccc1Cl	-185*
CCN1CC(O)=C(c2nc3ccccc3s2)C1=N	-70*
CCc1ccc(NC(=O)C2C3/C=C\CCCCC32)cc1 (configuration not stated)	-165*
SMILES	aSyn 5UTR act
CCc1cc2cc(C(=O)Nc3ccccc3F)sc2s1	-134*
COc1ccc(-c2cc(=O)n(-c3nc4ccccc4[nH]3)[nH]2)cc1	-68*
Cc1ccc(NC(=O)COC(=O)COc2ccc(Cl)cc2C)c([N+](=O)[O-])c1	-65*
COc1ccccc1NC(=O)c1sc(Cl)nc1C	-69*
Clc1ccc2nc3c4ccccc4cnn3c2c1	-160*
COc1ccc(/C=C/C(=O)c2cc(F)ccc2OC(=O)c2ccccc2C)cc1OC	82
O=C(CCl)N(C/C=C/c1ccccc1)c1ccc2c(c1)OCCO2	-81*
Cc1cc(C(=O)OCC(=O)N2CCc3ccccc32)c(C)o1	-163*
O=C(CSc1ncnc2nc[nH]c12)c1ccccc1	-87*
CCC(=O)Nc1cc(-c2cc3ccccc3oc2=O)ccc1OC	-98*
N#Cc1cnn(-c2ncnc3sc(-c4ccccc4)cc23)c1N	-65*
Cc1nc(C#N)c(N/N=C/c2cccc(Cl)c2)o1	-126*
O=C(Nc1nc2ccccc2[nH]1)c1cccc([N+](=O)[O-])c1	-250*
Cc1sc2ncnc(N=Nc3c(O)[nH]c4ccccc34)c2c1C	-141*
Cc1nn(-c2ccccc2)c2sc(C(=O)N(CC(=O)NC3CCCC3)Cc3ccco3)cc12	-67*
C/C(=N\NC(=O)c1nn(C)c(C)c1Br)c1ccc(NC(=O)c2ccoc2C)cc1	-115*
Brc1ccc(N=Cc2ccccn2)cc1	-73*
Cc1cccc(SCC(=O)Nc2ccc3c(c2)OCCO3)c1	-117*
COc1ccc(NC(=O)CSc2ccccc2)c([N+](=O)[O-])c1	-106*
Cc1ccc(/C(N)=N/OC(=O)c2cccs2)cc1	-124*
Nc1ccc(Oc2ccccc2-c2ccccc2)cc1	104
COc1cccc([C@@H]2Oc3ccc(OC)cc3C(=O)[C@H]2OC(=O)NCc2ccc3c(c2)OCO3)c1	-137*
CCC(C)NC(=O)CSc1nc2ccsc2c(=O)n1NC(=O)c1ccccc1 (configuration not stated)	-67*
O=C(Oc1ccc2cc(Br)ccc2c1)N1CCCCCC1	-169*
Oc1cccc(N2Cc3ccccc3C2)c1	-82*
SMILES	aSyn 5UTR act
O=C(COc1ccccc1)Nc1cc(Cl)ccc1Cl	-91*
COc1ccc(NC(=O)c2ccco2)c([N+](=O)[O-])c1	-76*
Cc1ccc2cc(C3C(C#N)=C(N)Oc4c3ccc3cccnc43)c(=O)[nH]c2c1 (configuration not stated)	61
Cc1ccc(-c2cc(C(=O)NC3CCCCC3)no2)cc1	-163*
O=[N+]([O-])c1ccc(N2CCN(c3ccccc3)CC2)cc1	-80*
COc1ccc(OC)c2nc(-c3cccnc3)ccc12	-67*
Cc1cccc(N(C)C(=O)c2cc3cc4ccc(C)cc4nc3o2)c1	-605*
CC(=O)N(c1nnc(-c2cccc(C)c2)s1)C1CCCC1	-160*
Cc1ccc(C(=O)NCCc2csc(C)n2)cc1	-81*
O=C(N/N=C/c1ccccn1)c1ccccc1	-90*
O=C(NN=C1CCCCCC1)c1c[nH]c2ccccc12	-77*
Cc1ccc(C(=O)Nc2ccc3c(c2)CCC3)o1	-134*
CCc1ccc(NC(=O)c2cnn(-c3ccccc3)c2C)cc1	-83*
CC(C)CCNCC(O)CON=C1c2ccccc2-c2ccccc21 (configuration not stated)	86
CCOc1cc(/C=N/Nc2cccc(C(=O)O)c2)ccc1OC(=O)c1ccccc1	98
COc1ccc(OCc2cccc(C(=O)Nc3cc(C)on3)c2)cc1	66
Cc1csc(NC(=O)COc2ccc3c(C)cc(=O)oc3c2)n1	-62*
O=C(Nc1cnc2sccn2c1=O)c1ccccc1Cl	-180*
NS(=O)(=O)c1ccc(C(=O)Nc2ccc(-c3nc4cccnc4s3)cc2)cc1	-121*
COc1ccc(NC(=O)c2ccc(-c3csc(C)n3)cc2)cc1	-195*
COc1ccccc1C(=O)N1CCN(c2cccc(Cl)c2)CC1	64
Cc1ccc2nc(NC(=O)CCn3cccc3)sc2c1	-115*
CCOc1ccc(C(=O)Nc2cc(C)ccn2)cc1	65
O=C(Cc1nc2ccccc2s1)c1ccc(O)cc1O	-147*
O=c1c2ccccc2cnn1CCOc1cccc(Br)c1	-153*
SMILES	aSyn 5UTR act
CCOc1ccc(NC(=O)c2ccc(NC(=O)COC(=O)Cc3ccc(OC)cc3)cc2)cc1	-93*
Fc1ccc(Nc2ccc(-c3ccc(F)cc3)nn2)cc1	-161*
O=C(NCCc1ccccc1)C(=O)c1c[nH]c2ccccc12	-200*
O=C(CSc1nnc(COc2ccc(Cl)cc2)o1)N1c2ccccc2CCc2ccccc21	60
Cc1ccc(-c2cc(-c3ccccc3[N+](=O)[O-])[nH]n2)c(O)c1	-343*
C=C(C)CNC(=O)CCc1nnc(C2(c3ccc(Cl)cc3)CCC2)o1	-98*
COc1cccc(C(=O)O/N=C(\N)c2ccncc2)c1OC	-84*
CCc1nc(N)nc(N)c1-c1ccc(Cl)cc1	85
O=C(COC(=O)c1ccccc1[N+](=O)[O-])c1ccc2c(c1)OCO2	-187*
Oc1ccccc1-c1nnc(-c2ccc(C(F)(F)F)cc2)o1	-126*
